From the supplement of paper PMC11732987, “Enantioselective OTUD7B fragment discovery through chemoproteomics screening and high-throughput optimisation” (Communications Chemistry, 2025)

What was measured:
Assay in all cases: log2 ratio of Biotin-Ahx-Ub-VS probe labelling (fragment/DMSO); higher = less target engagement (more negative = stronger competition), active = hit call of the paper (q ≤ 0.05, log2 ratio ≤ -1)
Details in all cases: compound concentration: 200 uM; treatment time: 3 h
USP19 = molecular target: T1, USP19 (UniProt O94966)
T1 sequence (whole entry): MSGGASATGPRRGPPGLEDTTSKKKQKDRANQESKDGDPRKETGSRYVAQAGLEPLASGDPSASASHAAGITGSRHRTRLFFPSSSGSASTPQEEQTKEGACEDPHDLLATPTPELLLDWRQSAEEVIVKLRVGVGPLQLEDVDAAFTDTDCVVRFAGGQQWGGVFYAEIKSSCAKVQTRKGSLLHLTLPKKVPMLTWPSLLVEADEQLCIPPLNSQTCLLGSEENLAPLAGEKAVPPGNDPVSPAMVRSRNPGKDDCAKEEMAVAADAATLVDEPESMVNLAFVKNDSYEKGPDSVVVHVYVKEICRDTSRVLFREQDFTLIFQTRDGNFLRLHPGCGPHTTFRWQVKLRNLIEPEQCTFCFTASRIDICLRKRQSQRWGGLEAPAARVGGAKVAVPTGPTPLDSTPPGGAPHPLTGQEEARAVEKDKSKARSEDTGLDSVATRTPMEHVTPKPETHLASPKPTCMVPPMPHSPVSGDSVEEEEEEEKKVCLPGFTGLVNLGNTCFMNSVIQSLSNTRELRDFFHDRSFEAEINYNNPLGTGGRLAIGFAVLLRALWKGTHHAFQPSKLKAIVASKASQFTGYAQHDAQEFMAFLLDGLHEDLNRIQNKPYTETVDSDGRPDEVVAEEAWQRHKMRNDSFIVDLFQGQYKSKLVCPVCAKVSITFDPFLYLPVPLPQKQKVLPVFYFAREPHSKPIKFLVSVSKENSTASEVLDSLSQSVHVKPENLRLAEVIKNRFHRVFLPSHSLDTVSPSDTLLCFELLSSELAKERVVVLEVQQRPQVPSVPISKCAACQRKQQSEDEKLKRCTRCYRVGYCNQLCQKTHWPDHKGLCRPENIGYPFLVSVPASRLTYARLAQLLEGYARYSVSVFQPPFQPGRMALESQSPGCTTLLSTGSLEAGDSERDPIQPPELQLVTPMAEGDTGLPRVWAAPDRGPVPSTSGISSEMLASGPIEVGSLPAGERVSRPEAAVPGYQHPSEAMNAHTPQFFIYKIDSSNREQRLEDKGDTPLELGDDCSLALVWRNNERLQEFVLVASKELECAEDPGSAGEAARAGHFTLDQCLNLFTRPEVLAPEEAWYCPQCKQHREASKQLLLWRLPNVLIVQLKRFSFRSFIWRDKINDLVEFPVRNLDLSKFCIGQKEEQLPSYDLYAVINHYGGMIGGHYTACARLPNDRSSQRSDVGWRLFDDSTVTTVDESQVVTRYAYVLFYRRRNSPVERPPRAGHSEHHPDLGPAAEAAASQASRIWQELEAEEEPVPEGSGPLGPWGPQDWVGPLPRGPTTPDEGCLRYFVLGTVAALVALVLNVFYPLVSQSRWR
Summary of the method: (§1)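 HEK293T lysate, 495 µg per sample in Tris/CHAPS/IGEPAL buffer with protease inhibitors, was treated in triplicate with fragment at 200 µM or vehicle for 3 h and then with Biotin-Ahx-Ub-VS at 0.5 µM final for 1 h. Labelled DUBs were NeutrAvidin-enriched, digested with LysC and trypsin, and run by diaPASEF LC-MS/MS. Spectronaut label-free quantities were global-median-normalised, and values are average log2 fragment/vehicle ratios by unpaired t-test on proteins with ≥2 unique peptides.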

USP22 = molecular target: T2, USP22 (UniProt Q9UPT9)
T2 sequence (whole entry): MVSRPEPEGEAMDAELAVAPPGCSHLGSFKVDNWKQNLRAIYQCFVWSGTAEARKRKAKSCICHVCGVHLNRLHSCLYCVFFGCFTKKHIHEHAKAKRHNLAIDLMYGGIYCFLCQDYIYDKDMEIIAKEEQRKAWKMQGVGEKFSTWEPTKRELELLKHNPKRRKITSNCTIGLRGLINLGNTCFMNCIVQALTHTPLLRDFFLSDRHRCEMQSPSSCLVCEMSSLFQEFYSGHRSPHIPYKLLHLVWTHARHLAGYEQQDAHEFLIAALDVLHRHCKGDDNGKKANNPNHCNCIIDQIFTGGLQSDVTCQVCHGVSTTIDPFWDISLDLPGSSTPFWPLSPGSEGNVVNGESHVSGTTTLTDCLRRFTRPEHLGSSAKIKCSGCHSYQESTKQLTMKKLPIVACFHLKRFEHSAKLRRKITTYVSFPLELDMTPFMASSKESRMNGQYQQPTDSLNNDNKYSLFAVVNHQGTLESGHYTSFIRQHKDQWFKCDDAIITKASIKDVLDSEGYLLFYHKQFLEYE
Summary of the method: as §1

USP24 = USP24 (UniProt Q9UPU5)
Summary of the method: as §1

USP25 = molecular target: T3, USP25 (UniProt Q9UHP3)
T3 sequence (whole entry): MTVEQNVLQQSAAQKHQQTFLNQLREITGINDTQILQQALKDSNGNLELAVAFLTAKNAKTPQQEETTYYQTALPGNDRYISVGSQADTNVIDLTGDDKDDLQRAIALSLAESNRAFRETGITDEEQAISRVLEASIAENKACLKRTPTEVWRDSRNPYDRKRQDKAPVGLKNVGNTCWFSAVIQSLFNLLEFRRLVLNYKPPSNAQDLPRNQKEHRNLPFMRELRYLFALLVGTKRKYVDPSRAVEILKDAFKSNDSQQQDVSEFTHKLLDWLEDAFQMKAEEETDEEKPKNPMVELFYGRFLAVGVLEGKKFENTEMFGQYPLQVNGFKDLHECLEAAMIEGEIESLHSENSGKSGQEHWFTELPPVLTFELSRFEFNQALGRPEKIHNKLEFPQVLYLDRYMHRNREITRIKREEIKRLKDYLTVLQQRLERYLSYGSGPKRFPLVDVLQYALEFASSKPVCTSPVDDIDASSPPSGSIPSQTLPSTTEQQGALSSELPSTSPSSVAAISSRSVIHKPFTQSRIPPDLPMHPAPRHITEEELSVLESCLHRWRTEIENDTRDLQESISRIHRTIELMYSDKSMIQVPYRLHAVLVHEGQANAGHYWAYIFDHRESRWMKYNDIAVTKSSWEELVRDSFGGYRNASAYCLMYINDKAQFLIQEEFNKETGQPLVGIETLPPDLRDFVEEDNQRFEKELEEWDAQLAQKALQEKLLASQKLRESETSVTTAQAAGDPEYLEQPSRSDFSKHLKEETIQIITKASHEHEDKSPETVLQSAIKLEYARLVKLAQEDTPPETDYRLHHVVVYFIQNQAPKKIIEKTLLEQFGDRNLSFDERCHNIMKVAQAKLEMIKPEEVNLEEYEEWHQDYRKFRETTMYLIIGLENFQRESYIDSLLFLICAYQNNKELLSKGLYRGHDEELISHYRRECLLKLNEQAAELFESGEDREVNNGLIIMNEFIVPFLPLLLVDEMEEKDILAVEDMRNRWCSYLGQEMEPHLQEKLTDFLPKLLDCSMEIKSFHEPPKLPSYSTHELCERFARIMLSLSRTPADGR
Summary of the method: as §1

USP28 = molecular target: T4, USP28 (UniProt Q96RU2)
T4 sequence (whole entry): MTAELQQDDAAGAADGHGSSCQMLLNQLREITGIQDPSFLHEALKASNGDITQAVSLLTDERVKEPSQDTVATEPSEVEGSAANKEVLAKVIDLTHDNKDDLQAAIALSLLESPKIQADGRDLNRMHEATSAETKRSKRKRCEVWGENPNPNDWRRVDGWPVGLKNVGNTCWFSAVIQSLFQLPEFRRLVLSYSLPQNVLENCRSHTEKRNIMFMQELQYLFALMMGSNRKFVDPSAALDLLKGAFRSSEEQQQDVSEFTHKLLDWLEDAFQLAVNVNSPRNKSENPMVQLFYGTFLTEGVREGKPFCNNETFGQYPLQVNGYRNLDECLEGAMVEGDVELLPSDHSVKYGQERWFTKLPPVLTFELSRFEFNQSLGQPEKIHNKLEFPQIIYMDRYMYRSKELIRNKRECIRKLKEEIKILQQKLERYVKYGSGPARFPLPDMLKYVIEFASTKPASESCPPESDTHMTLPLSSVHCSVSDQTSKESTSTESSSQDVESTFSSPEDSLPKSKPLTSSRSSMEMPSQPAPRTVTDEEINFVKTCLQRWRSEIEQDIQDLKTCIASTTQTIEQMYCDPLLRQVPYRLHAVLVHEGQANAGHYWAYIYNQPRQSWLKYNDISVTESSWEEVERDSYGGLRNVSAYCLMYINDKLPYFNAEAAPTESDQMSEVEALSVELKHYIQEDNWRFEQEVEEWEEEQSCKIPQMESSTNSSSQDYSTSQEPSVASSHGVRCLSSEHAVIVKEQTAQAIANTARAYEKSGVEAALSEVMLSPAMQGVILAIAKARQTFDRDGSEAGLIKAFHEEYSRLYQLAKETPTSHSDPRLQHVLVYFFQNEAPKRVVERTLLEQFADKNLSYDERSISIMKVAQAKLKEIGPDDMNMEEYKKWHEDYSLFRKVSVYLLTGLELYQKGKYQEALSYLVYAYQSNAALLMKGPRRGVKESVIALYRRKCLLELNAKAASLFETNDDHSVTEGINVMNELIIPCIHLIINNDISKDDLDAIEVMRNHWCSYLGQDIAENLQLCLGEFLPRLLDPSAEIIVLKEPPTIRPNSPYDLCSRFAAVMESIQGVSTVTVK
Summary of the method: as §1

Measured: log2 ratio of Biotin-Ahx-Ub-VS probe labelling

USP24, sequence (Q9UPU5 whole entry): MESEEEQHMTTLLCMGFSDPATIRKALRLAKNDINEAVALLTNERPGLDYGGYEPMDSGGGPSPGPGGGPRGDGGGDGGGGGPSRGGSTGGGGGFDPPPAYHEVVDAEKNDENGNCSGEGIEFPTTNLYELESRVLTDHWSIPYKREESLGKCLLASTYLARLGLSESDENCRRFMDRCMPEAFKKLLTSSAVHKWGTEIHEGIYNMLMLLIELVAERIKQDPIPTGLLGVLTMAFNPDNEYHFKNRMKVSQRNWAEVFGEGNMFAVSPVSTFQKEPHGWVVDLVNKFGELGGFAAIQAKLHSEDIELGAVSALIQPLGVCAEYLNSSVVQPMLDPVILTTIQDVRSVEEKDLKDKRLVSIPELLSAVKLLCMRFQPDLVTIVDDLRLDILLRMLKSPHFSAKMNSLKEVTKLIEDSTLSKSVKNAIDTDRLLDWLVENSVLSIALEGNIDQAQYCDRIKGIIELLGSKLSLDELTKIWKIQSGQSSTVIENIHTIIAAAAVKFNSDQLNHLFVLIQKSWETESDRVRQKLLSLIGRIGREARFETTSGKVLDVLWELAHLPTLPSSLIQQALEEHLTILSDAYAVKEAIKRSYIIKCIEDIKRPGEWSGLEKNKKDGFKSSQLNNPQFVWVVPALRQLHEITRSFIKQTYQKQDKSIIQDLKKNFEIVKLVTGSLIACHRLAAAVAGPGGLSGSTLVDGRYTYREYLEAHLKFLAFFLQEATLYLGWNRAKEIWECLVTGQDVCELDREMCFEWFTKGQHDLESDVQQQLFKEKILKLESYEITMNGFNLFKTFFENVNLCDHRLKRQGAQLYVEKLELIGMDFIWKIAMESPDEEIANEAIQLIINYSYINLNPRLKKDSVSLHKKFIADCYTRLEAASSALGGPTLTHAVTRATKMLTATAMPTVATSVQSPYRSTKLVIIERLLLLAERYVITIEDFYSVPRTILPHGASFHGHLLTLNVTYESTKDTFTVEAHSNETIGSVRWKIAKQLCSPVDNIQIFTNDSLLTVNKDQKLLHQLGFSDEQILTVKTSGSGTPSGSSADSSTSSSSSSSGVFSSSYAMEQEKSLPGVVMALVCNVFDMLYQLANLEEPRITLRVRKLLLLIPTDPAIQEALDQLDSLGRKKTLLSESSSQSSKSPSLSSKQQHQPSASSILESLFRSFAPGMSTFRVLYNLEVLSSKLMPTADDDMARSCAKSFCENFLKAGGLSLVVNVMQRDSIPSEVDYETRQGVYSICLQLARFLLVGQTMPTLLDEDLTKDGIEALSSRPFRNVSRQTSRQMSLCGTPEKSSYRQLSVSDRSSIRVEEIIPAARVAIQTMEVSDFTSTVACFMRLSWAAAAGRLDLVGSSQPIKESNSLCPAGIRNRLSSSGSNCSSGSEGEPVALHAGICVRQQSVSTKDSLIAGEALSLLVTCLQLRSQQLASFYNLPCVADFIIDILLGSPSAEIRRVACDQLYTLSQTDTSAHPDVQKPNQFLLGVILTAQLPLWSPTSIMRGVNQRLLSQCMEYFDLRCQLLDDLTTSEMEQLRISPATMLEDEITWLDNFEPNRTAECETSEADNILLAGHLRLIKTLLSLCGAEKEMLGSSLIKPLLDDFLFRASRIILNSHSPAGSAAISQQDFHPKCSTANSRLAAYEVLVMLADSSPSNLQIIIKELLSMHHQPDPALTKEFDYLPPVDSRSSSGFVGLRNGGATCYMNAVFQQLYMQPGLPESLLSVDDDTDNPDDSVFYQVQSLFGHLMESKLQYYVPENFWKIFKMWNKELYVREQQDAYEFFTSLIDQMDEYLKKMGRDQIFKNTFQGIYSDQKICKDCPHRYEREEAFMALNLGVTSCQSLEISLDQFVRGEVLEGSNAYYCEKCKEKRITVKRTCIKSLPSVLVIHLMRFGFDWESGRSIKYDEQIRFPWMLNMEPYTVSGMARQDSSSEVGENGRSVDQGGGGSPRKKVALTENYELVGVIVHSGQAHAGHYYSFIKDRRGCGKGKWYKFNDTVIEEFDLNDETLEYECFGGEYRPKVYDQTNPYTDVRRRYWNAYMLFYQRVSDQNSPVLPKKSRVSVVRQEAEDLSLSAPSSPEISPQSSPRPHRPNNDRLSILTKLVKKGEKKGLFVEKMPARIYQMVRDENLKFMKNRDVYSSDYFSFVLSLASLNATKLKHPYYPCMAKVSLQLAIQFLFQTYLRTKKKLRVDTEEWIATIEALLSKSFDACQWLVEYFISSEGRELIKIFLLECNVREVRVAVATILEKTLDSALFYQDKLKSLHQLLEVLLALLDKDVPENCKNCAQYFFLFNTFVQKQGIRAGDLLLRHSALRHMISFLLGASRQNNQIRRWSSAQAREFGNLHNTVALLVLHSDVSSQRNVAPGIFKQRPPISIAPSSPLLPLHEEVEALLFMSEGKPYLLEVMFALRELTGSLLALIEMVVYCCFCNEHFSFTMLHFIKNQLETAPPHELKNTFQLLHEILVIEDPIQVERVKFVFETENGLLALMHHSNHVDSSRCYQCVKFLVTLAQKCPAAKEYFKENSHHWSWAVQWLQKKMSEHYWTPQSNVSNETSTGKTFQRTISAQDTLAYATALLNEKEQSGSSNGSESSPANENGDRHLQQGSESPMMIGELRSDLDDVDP

CC1CCc2onc(CNC(=O)CCl)c2C1 (stereo not given)
inactive: USP19 0.0516 | USP22 0.192 | USP24 0.0469 | USP25 0.00198 | USP28 -0.19
